Assay results as given in PubChem BioAssay (NCI).
This is part of a sample that, as a whole, favours compounds with a hit. Of some 83,000 tested, about 20% had one in any assay.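 How to read the values: 0–100, growth inhibition (40 = 60% inhibited); 0, no net growth; -100 to 0, cell death (-40 = 40% of starting cells died; -100 = all dead).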 Values without a mark were called inactive. Activity calls are given as the source filed them. Rule for the calls: active = growth percent below 10; inactive = the rest.

What was measured:
Assay in all cases: NCI-60 one-dose screen, 48 h (100 = growth as untreated, 0 = no growth, -100 = all killed)
Settings in all cases: 10 µM unless noted
DU-145 prostate = test system: DU-145 prostate
K-562 leukemia = test system: K-562 leukemia
MALME-3M melanoma = test system: MALME-3M melanoma
MDA-MB-231 breast = test system: MDA-MB-231 breast
RXF 393 renal = test system: RXF 393 renal
SF-268 CNS = test system: SF-268 CNS
SF-295 CNS = test system: SF-295 CNS
SF-539 CNS = test system: SF-539 CNS
UACC-257 melanoma = test system: UACC-257 melanoma
M14 melanoma = test system: M14 melanoma

Row | SMILES | growth (DU-145 prostate) | growth (K-562 leukemia) | growth (MALME-3M melanoma) | growth (MDA-MB-231 breast) | growth (RXF 393 renal) | growth (SF-268 CNS) | growth (SF-295 CNS) | growth (SF-539 CNS) | growth (UACC-257 melanoma) | growth (M14 melanoma)
1 | Cc1cccc(NC(=O)c2sc3nc4c(cc3c2N)CN(Cc2ccccc2)CC4)c1C | 0.783% (active) | 13.1% | 53.5% | 45.2% | 16.9% | 41.4% | 27.6% | 19.8% | 87.9% | 4.27% (active)
2 | COc1cc(NC(=O)Nc2cnc(Nc3ccc(N4CCOCC4)cc3)nc2Oc2ccc(F)cc2)cc(OC)c1 | 86.3% | 72.5% | 62.7% | 87.6% | 77.8% | 75.8% | 109% | 89.1% | 78% | 91.7%
3 | FC(F)(F)c1ccc2c(Nc3cccc(C4CC(c5ccccc5)=NN4c4ccc(Cl)cc4)c3)ccnc2c1 (stereo not given) | 47.7% | 6.6% (active) | 83% | 68% | 74.2% | 50.8% | 57.8% | 86.9% | 73.8% | 41.2%
4 | O=C1NN(c2ccccc2)C(c2ccc(Cl)cc2)N2CCC[C@H]12 (stereo not given in full) | 100% | 97% | 92.2% | 113% | 108% | 97.4% | 101% | 111% | 94.7% | 97.9%
5 | COc1ccc(C(=O)c2cc(F)c(F)c(OC)c2F)cc1OC(=O)CCl | 57.2% | 15.7% | 57% | 48.8% | 69.7% | 58.7% | 85.2% | 25.6% | 72% | -3.12% (active)
6 | NC(=O)c1ccc(C2C3=C(CCCC3=O)OC3=C2C(=O)c2ccccc2C3=O)cc1 (stereo not given) | 12.1% | 5.5% (active) | -16.3% (active) | 5.67% (active) | 60% | 9.54% (active) | 42.9% | 0.536% (active) | -7.13% (active) | -0.786% (active)
7 | C=C1C(=O)O[C@H]2[C@H]1CC/C(COC(=O)CCCCC(=O)OC/C1=C/CC[C@@]3(C)O[C@H]3[C@H]3OC(=O)C(=C)[C@@H]3CC1)=C\CC[C@@]1(C)O[C@@H]21 | 56.2% | 9% (active) | 25.5% | 29.5% | -44.1% (active) | 82.2% | 101% | 46.5% | 81.9% | 47.8%
8 | C=C(C)[C@@H]1CC[C@]2(C(=O)N=C=S)CC[C@]3(C)[C@H](CC[C@@H]4[C@@]5(C)CCC(=O)C(C)(C)[C@@H]5CC[C@]43C)[C@@H]12 | 33.5% | 18.8% | 40.7% | 18% | 50.6% | 36.5% | 36% | 31.8% | 54.7% | 39.3%
9 | COC(=O)[C@]1(C)CCC[C@]2(C)[C@H]3C[C@H]4C(C(C)C)=C[C@]3(CC[C@H]21)[C@@H]1C(=O)N(CCC#N)C(=O)[C@@H]14 | 99.4% | 55.8% | 103% | 89.5% | 86.7% | 89.4% | 99.5% | 98% | 85.4% | 83.1%
10 | COc1ccc(/C=C(/C(=O)N2CCCC2)c2cc(OC)c(OC)c(OC)c2)cc1 | 17% | 12.5% | 50.1% | 58.5% | 5.92% (active) | 60.1% | 18.3% | 17.1% | 52.4% | 2.21% (active)
11 | C=C1C(=O)O[C@H]2[C@H]1CC/C(COC(=O)CCC(=O)OC/C1=C/CC[C@@]3(C)O[C@H]3[C@H]3OC(=O)C(=C)[C@@H]3CC1)=C\CC[C@@]1(C)O[C@@H]21 | 18.7% | 3.55% (active) | -5.56% (active) | -0.376% (active) | -71.4% (active) | 78.8% | 98.4% | 16.6% | 21.4% | 1.21% (active)
12 | C=C(C)[C@@H]1CC[C@]2(C(=O)OCCOCCOCC[P+](c3ccccc3)(c3ccccc3)c3ccccc3)CC[C@]3(C)[C@H](CC[C@@H]4[C@@]5(C)CC[C@H](C)C(C)(C)[C@@H]5CC[C@]43C)[C@@H]12 | -92.1% (active) | -65.7% (active) | -79.4% (active) | -74% (active) | -85.3% (active) | -74.5% (active) | -87.5% (active) | -90.3% (active) | -88.1% (active) | -77.4% (active)
13 | CC(C)Cc1cc(CNC(=O)C2[C@H]3CN(C(=O)c4ccccc4)C[C@@H]23)nn1-c1ccccc1 (stereo not given in full) | 100% | 80.9% | 86.6% | 103% | 99.8% | 94.4% | 101% | 96.8% | 73.4% | 95.5%
14 | Cc1[nH]c(N=Nc2ccccc2)nc1N=Nc1ccccc1 | 33.6% | 23.6% | 30.2% | 38.1% | -31.9% (active) | 19.2% | 17.4% | 6.93% (active) | -42.4% (active) | 3.54% (active)
15 | CC(C)NS(=O)(=O)c1cccc(-c2ccc3c4c(n(CCCN(C)C)c(=O)c3c2)-c2ccccc2C4=O)c1 | 108% | -57.8% (active) | 91.6% | 83.8% | 96.1% | 103% | 104% | 90.7% | 107% | 104%
16 | Cc1cc(C)nc(NS(=O)(=O)c2ccc(Nc3ccc4c5c(n(CCCN(C)C)c(=O)c4c3)-c3ccccc3C5=O)cc2)n1 | 69% | 74.7% | 102% | 108% | 115% | 77.9% | 83.3% | 96.3% | 108% | 89.8%
17 | CC(=O)OCC1SC(OC(C)=O)C(NC(=O)/C=C/CCl)C(OC(C)=O)C1OC(C)=O (stereo not given) | 104% | 91.6% | 99.6% | 102% | 108% | 97.9% | 111% | 109% | 83% | 93.6%
18 | COc1ccc(Cc2nc(C#N)c(N3CCN(c4ccc(F)cc4)CC3)o2)cc1 | 100% | 75.3% | 104% | 98.4% | 76% | 90.5% | 95.5% | 98.2% | 112% | 90%
19 | CC[C@H](Nc1ncnc2nc[nH]c12)c1nc2cccc(CC(=O)c3ccc(C(=O)NO)cc3)c2c(=O)n1-c1ccccc1 | 101% | 85.9% | 56.2% | 99.9% | 83.5% | 83% | 97.9% | 78.5% | 53.5% | 92.5%
20 | COC(=O)/C=C1\SC(=Nc2ccc(F)cc2)N(CCc2c[nH]c3ccccc23)C1=O | 102% | 88% | 99.9% | 96.9% | 110% | 104% | 97.7% | 109% | 72.4% | 102%
21 | Nc1ccc(C2=NN(C(=O)c3cc(-c4ccc(Cl)cc4)nc4ccccc34)C(c3ccccc3)C2)cc1 (stereo not given) | 33.2% | 15.6% | 52.5% | 61.2% | -3.58% (active) | 57.3% | 13.1% | 14.9% | 55.3% | 16.9%
22 | CN(C)c1ccc(-c2ccc3[nH]c(=O)nc(-c4ccc(F)cc4)c3c2)cn1 | 51.6% | 11.9% | 64.4% | 47.7% | 41.5% | 45.5% | 21.5% | 24.2% | 54.4% | 22.7%
23 | NS(=O)(=O)c1ccc(C2C3=C(CCCC3=O)OC3=C2C(=O)c2ccccc2C3=O)cc1 (stereo not given) | -99.1% (active) | -43.3% (active) | -97.4% (active) | 5% (active) | -90% (active) | -42.6% (active) | -80.3% (active) | -88.5% (active) | -90.3% (active) | -95% (active)
24 | [2H]c1cc2c(c([2H])c1F)/C(=C/c1[nH]c(C)c(C(=O)NCCN(CC)CC)c1C)C(=O)N2 | 34.6% | 55.3% | 10.8% | 67.7% | 25% | 57.7% | 85.1% | 45.3% | 69.2% | 20.6%
25 | O=C1[C@@H](OS(=O)(=O)CC(F)(F)F)[C@H](c2ccc(F)cn2)N1c1cc2c3ccccc3ccc2c2ccccc12 | 84.5% | 44.5% | 95% | 71.2% | 85.9% | 78.9% | 83.3% | 87.1% | 79% | 72.9%
26 | COc1ccc(NC(=O)Nc2ccc(Nc3nc(C)cc(Nc4ccc(C)cc4)n3)cc2)cc1 | -95.8% (active) | -60.9% (active) | -78.7% (active) | -75.8% (active) | -80.7% (active) | -67.9% (active) | -66% (active) | -89.5% (active) | -87.8% (active) | -82.9% (active)
